# Source: PubChem BioAssay
# Shown are actives, neighbours in structure and some others; about 2.4% of the full set was active somewhere.
# HSF1 inhib: HSF1 inhibition; 300,000 tested, 0.77% active; activity change, negative = inhibition, % at 7.5 µM (by protocol); NIH3T3-HGL HSE-luciferase, MG132-induced, luminescence 8 h; stronger effect = lower value; AID 2098;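 active = more than half of replicate wells show activity change below -50%, luminescence cut by over half; inconclusive = some wells, but at most half, below -50%; inactive = no replicate well below -50%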;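 note: luciferase reports HSF-1 transcriptional activity via heat shock element; 0% = median of DMSO wells and -100% = zero luminescence signal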
# HSP90 refold inh: inhibitors of HSP90 luciferase refolding in rabbit reticulocyte lysate | luciferase refolding luminescence, 3 h | inhibition, % at 5.6 µM | 290,000 tested, 0.91% active | AID 1789;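 active = inhibition above the screen-wide mean plus 3 SD, computed separately per campaign, cut at about 16% in these data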;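 note: 0% = DMSO wells and 100% = 60 µM geldanamycin wells; inhibitors lower the luminescence because luciferase stays unfolded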
# STAT1 blocker: reduces IFN-gamma driven STAT1 reporter signal. NIH 3T3 STAT1-luciferase reporter, luminescence. inhibition, % at 5.5 µM. 200,000 tested, 0.35% active;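 active = inhibition above a set limit, the mean inhibition across all tested compounds plus 3 SD, cut at about 34% in these data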;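 note: 0% = IFN-gamma with DMSO and 100% = IFN-gamma with 300 µM nifuroxazide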
# PPC-1+TRAIL kill: PPC-1 cancer cell killing with TRAIL present; AID 1443; PPC-1 cells + TRAIL, ATPLite viability luminescence; cell killing (% activity), % at 4 µM or 5 µM; 220,000 tested, 0.41% active;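 active = cell killing above 50% in the first pass at 4 µM, then a duplicate retest at 5 µM averaging 50% or more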;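 note: plate controls were cells with TRAIL plus DMSO for no effect and medium-only wells lacking cells for full effect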
# STAT3 inh-1: inhibitors of IL-6 induced STAT3 signaling | U3A cells, IL-6 STAT3-luciferase reporter, luminescence; host cell line lacks STAT1 | inhibition, % at 5.5 µM | 190,000 tested, 0.89% active;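 active = inhibition above the mean inhibition across all screened compounds plus 3 SD, cut at about 44% in these data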;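 note: 0% = DMSO only wells and 100% = 100 µM nifuroxazide control wells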
# C8 TRAIL sens: caspase-8 TRAIL sensitization; inhibition (viability loss, TRAIL sensitization), % at 10 µM; 360,000 tested, 1% active; NB7+C8 cells + TRAIL, ATPlite viability luminescence;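 active = compounds causing at least 50% loss of cell viability in the single-dose screen, relative to plate controls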
# STAT3 inh-2: STAT3 inhibition, confirmation assay. shares compounds with STAT3 inh-1. U3A cells, IL-6 STAT3 luciferase reporter, luminescence; cell line lacks STAT1. inhibition, % at 5.7 µM. 1,200 tested, 45% active;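 active = inhibition above the hit cutoff computed for the primary STAT3 screen, cut at about 44% in these data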;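 note: 0% = IL-6 plus DMSO and 100% = IL-6 plus nifuroxazide control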
# NFkB inh STAT3ct: counter-screen for STAT3 inhibitors: NF-kappaB inhibition. 1,200 tested, 36% active. HEK293T NF-kB luciferase reporter, TNF-alpha induced. shares compounds with STAT3 inh-1. inhibition, % at 5.7 µM. AID 1308;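 active = inhibition above the mean of solvent-only control wells plus 3 SD, cutoff set per campaign, cut at about 13% in these data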;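 note: 0% = TNF-alpha with DMSO and 100% = TNF-alpha with MG high control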
# STAT1 inh 2: inhibits STAT1, counter-screen to STAT3 inhibitors; shares compounds with STAT3 inh-1; NIH 3T3 STAT1-luciferase reporter, IFN-gamma induced, luminescence; inhibition, % at 5.7 µM; 1,200 tested, 27% active; AID 1317;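 active = inhibition above the mean plus 3 SD of solvent-only control wells, limit set per screening run, cut at about 16% in these data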;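 note: 0% = DMSO with IFN-gamma and 100% = nifuroxazide control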
# * hit, by the source's call; ? = inconclusive; / = no result given.
SMILES,HSF1 inhib,HSP90 refold inh,STAT1 blocker,PPC-1+TRAIL kill,STAT3 inh-1,C8 TRAIL sens,STAT3 inh-2,NFkB inh STAT3ct,STAT1 inh 2
COc1cc2c(cc1OC)C(c1ccc(-c3ccc(Cl)cc3Cl)o1)=NCC2,6.2,3.5,5.0,14.9,63.4*,24.9,53.4*,16.2*,-2.9
Nc1nc(Nc2ccccc2)nc2ccccc12,20.4,10.9,-5.7,43.2,57.2*,60.4*,13.7,-23.0,-91.9
C[n+]1c2n(c3ccccc31)N=C(c1cc(C(C)(C)C)c(O)c(C(C)(C)C)c1)CS2,12.6,-0.4,18.3,36.4,79.1*,42.4,78.9*,36.6*,-3.5
Cc1cc(N=NC(=O)c2ccccc2)ccc1O,18.2,0.4,24.2,-3.9,55.4*,-1.5,5.3,1.2,4.0
NC(=O)C1CCN(c2ccc(S(=O)(=O)N3CCC(Cc4ccccc4)CC3)cn2)CC1,-0.8,2.5,20.4,26.3,64.0*,-8.5,55.2*,9.2,8.2
CC(=O)OCC(=O)C1(O)CCC2C3CCC4CC(O)CCC4(C)C3C(=O)CC21C (stereo not given),/,/,/,/,/,-18.9,/,/,/
O=C(NC12CC3CC(CC(C3)C1)C2)N1CCC(O)CC1,-1.2,-0.4,3.1,14.0,-4.9,1.2,/,/,/
CC(=O)Nc1ccc2oc(-c3ccccc3Br)nc2c1,9.2,7.1,-23.8,34.8,48.4*,22.1,11.9,-38.1,-127.4
Cc1ccc(-n2c(C)cc(/C=N/Nc3ccc([N+](=O)[O-])cn3)c2C)cc1,-3.0,2.7,1.5,4.3,5.5,-22.3,/,/,/
CCCOc1ccc(C(=O)Nc2ccc(Cl)cn2)cc1,17.5,12.6,-2.0,30.2,55.6*,31.6,21.7,-19.1,-105.0
Cn1c(=O)ccc2ccccc21,/,/,/,/,/,-7.0,/,/,/
CNc1nc2cc([N+](=O)[O-])c([N+](=O)[O-])cc2nc1NC,8.0,1.3,19.8,16.1,71.6*,32.0,64.8*,28.4*,20.4*
CCCc1cc(=O)[nH]c(SCC(=O)NC(=O)OCC)n1,-3.5,-1.3,-2.3,-18.0,0.1,5.1,/,/,/
Cc1cc(C(=O)COC(=O)c2n[nH]c3ccccc23)c(C)n1C,20.8,-0.3,-32.8,30.3,52.6*,58.3*,6.1,-13.9,-83.0
Cc1cc(C(=O)CSc2nnc(-c3ccccc3)n2-c2ccccc2)c(C)n1-c1ncn[nH]1,0.1,-1.5,1.0,33.1,3.6,-14.2,/,/,/
O=C(CCl)Nc1cc(-c2ccccc2)nn1-c1ccccc1,27.3,7.3,10.6,4.0,47.7*,42.9,28.8,-6.8,-23.8
Cc1ccc(C(=O)Nc2ccc(Cl)cn2)cc1,2.9,6.8,-24.9,36.5,56.2*,61.6*,13.0,-16.4,-107.1
CC1(C(=O)NS(=O)(=O)c2cccc(OC(F)F)c2)CCN1C(=O)CC(c1ccccc1)c1ccccc1 (stereo not given),/,/,/,/,/,6.4,/,/,/
COc1ccc(NS(=O)(=O)c2ccc(NC(C)=O)cc2)c(OC)c1,-4.6,4.9,4.9,8.8,2.0,-3.3,/,/,/
CC(NC(=O)CNC(=O)C1CCCCC1)c1cccc(Cl)c1 (stereo not given),-1.8,2.4,/,/,/,-15.3,/,/,/
CCOC(=O)c1ccc(NC(=O)CSc2nc3cccnc3n2C)cc1,-0.6,2.8,8.2,6.6,53.7*,9.0,39.3,1.8,12.2
OC[C@@H]1CN(C2CCCC2)C[C@H](n2cnc3c(NC4CC4)ncnc32)O1,/,/,/,/,/,-18.9,/,/,/
O=C1Nc2ccccc2C1=Nc1ccc2[nH]c3ccccc3c2c1,/,/,/,/,/,13.2,/,/,/
O=C(Nc1ccc(SC(F)(F)F)cc1)c1ccccn1,11.7,5.1,24.4,25.5,61.5*,48.9,23.6,-20.7,-118.6
CC(C)NC(=O)C1Cc2c(-c3ccc(Cl)cc3)ccnc2O1 (stereo not given),/,/,/,/,/,-9.6,/,/,/
SMILES,HSF1 inhib,HSP90 refold inh,STAT1 blocker,PPC-1+TRAIL kill,STAT3 inh-1,C8 TRAIL sens,STAT3 inh-2,NFkB inh STAT3ct,STAT1 inh 2
COc1ccc(C(=O)Nc2cccc(N(C)S(C)(=O)=O)c2)cc1OC,17.3,1.7,-17.6,16.3,-6.9,4.8,/,/,/
CC(C)c1ccc(NC(=O)C2(C)Cc3c(-c4ccc5c(c4)OCO5)ccnc3O2)cc1 (stereo not given),/,/,/,/,/,-5.2,/,/,/
CN(CCOc1ccccc1)C(=O)c1ccc2c(c1)OCO2,/,/,/,/,/,-4.4,/,/,/
Oc1cc(-c2ccccc2)c2ccccc2c1,116.8,-0.2,-4.7,1.0,-10.6,-4.1,/,/,/
Cc1ccc(-c2nc3cc(C)ccc3o2)cc1,-29.8,13.0,32.3,31.3,83.8*,53.8*,37.9,40.0*,3.3
O=C(NCc1cccc(C(F)(F)F)c1)c1ccc2nc([C@H]3C[C@H](O)[C@@H](CO)O3)[nH]c2c1,/,/,/,/,/,-2.6,/,/,/
COc1cc(C2NC(=S)NC3=C2CCc2ccccc23)cc(OC)c1OC (stereo not given),-12.9,0.3,-1.9,25.3,1.7,-9.4,/,/,/
COc1cc(CSc2nnnn2-c2ccc(C)cc2)cc(OC)c1OC,2.7,0.1,22.0,-4.1,68.7*,20.7,70.3*,26.4*,21.6*
COc1ccc(NC(=S)Nc2ncccc2C)c(OC)c1,5.9,-2.4,-25.6,10.1,46.7*,-3.4,39.9,-16.5,-42.4
COc1cc(CC(=O)OCC(=O)Nc2sccc2C(N)=O)cc(OC)c1OC,6.2,-0.3,31.5,8.6,58.2*,22.5,55.0*,12.4,21.6*
O=C(NCc1ccc(F)cc1)C1CCC(=O)N1C1CCCCC1 (stereo not given),4.1,2.7,0.2,-8.4,44.8*,6.1,8.4,-7.3,-6.5
Cn1nccc1C(=O)Nc1ccc2c(c1)OCCO2,-43.7,6.3,-20.3,14.0,17.1,16.2,/,/,/
CCOc1ccc2nc3sc(C(=O)N4CCOCC4)c(N)c3cc2c1,3.7,-8.4,16.9,/,56.3*,-2.1,1.5,-6.1,-8.1
Cc1cccn2cc(-c3ccc4c(c3)NC(=O)CO4)nc12,12.9,2.3,/,7.8,/,-2.4,/,/,/
COC(=O)c1ccccc1NC(=O)CNc1cc(OC)c(OC)cc1C,2.8,-4.8,24.3,4.7,51.0*,-5.8,65.2*,17.5*,25.9*
CCC(C)Nc1nc(C)nc2c1oc1ccccc12 (stereo not given),2.4,-3.1,/,-18.4,/,19.3,/,/,/
COC(=O)[C@@]1(Sc2ccc(C)cc2)CC(=O)N(C(=O)CCc2ccccc2)[C@@H]1c1ccccc1,/,/,/,/,/,3.8,/,/,/
C=CCc1cccc(C=Nc2c[nH]c(=O)[nH]c2=O)c1O,-12.8,-6.5,/,/,/,2.2,/,/,/
